The assay concerns TYKNU. In words: fractional viability relative to vehicle; TYKNU is a high-grade serous ovarian cancer line; higher = less growth inhibition. The note with it: 72 h, genotype: OPA1 knockout (sgOPA1 #2). The gist of the method:
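Drug treatment lasted 72 h, with cells grown at 37 °C in 5% CO2 in RPMI 1640 supplemented with 10% FBS. Beforehand, TYKNU control cells or their lentiCRISPRv2 knockout derivatives had been seeded at 500 cells per well into drug-stamped 384-well plates carrying a ~2100-compound library at 2 or 10 μM, in duplicate. Viability came from Cell Titer Glo luminescence, with averaged duplicate treatment wells normalised to duplicate control wells in the same plate position.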

Where a name gives a salt, the structure may show the parent alone. Over roughly 2,000 compounds, “fractional viability relative to vehicle” has its median near 0.92; the lowest 2% begin near 0.11. For the sample, the lowest values were picked, then their nearest neighbours and some compounds at random.

Turning to `CC(C)NCC(O)COc1cccc2ccccc12` (configuration not stated) [Propranolol HCl], the fractional viability is, setting by setting: (2uM) 0.809; (10uM) 1.12.
On to `C=C1C(=O)O[C@H]2[C@H]1CC/C(C)=C/CC[C@@]1(C)O[C@@H]21` [(-)-Parthenolide], for which the fractional viability runs as follows: (2uM) 0.557; (10uM) 0.0743.
On to `CS(=O)(=O)c1ccc(-c2nnc(/C=C/c3nnc(-c4ccc(C#N)cc4)o3)n2-c2ccccc2Cl)nc1`, for which the fractional viability (2uM) was found to be 1.11 and the fractional viability (10uM) is 1.03.
For the compound `OCCn1cc(-c2ccc3c(c2)CC/C3=N\O)c(-c2ccncc2)n1`, the fractional viability reads like this: (2uM) 1.14; (10uM) 0.942.
With `COc1cc(/C=C/C(=O)N2CCN(CC(=O)N3CCCC3)CC2)cc(OC)c1OC` [Cinepazide maleate], the fractional viability by setting is: (2uM) 0.929; (10uM) 0.991.
Regarding `CN(C)Cc1cccc(N/C(=C2\C(=O)Nc3cc(C(N)=O)ccc32)c2ccccc2)c1`, the fractional viability by setting is: (2uM) 0.93; (10uM) 0.993.
On to `CNc1cc(-c2cccc(Cl)c2Cl)nc(N)n1`, for which the fractional viability was found to be 0.476 (2uM) and 0.368 (10uM).
`COc1ccc(-n2c(SCCCN3C(=O)c4cccc5cccc(c45)C3=O)nnc2-c2ccncc2)cc1` gave a fractional viability (2uM) of 0.913 and a fractional viability (10uM) of 0.874.
As for `Cc1ccc([N+](=O)[O-])cc1S(=O)(=O)N(C)/N=C/c1cnc2ccc(Br)cn12`, the fractional viability reads like this: (2uM) 0.428; (10uM) 0.422.
As to `C=CC(=O)Nc1cc(Nc2nccc(-c3cn(C)c4ccccc34)n2)c(OC)cc1N(C)CCN(C)C`, the fractional viability (2uM) worked out at 0.766 and the fractional viability (10uM) amounted to 0.0725.
As to `Clc1ccc(C2(c3ccc(-c4cn[nH]c4)cc3)CCNCC2)cc1`, the fractional viability by setting is: (2uM) 1.03; (10uM) 0.554.
Consider `Cc1ccc(S(=O)(=O)c2ccc([N+](=O)[O-])o2)cc1`, for which the fractional viability reads like this: (2uM) 0.0667; (10uM) 0.0291.
For `COc1cc2nc(N3CCN(C(=O)C4CCCO4)CC3)nc(N)c2cc1OC` (configuration not stated) [Terazosin HCl], in that order: 1.14 and 1.15.
Compound `O=C(O)c1cc(=O)c2ccccc2o1` [Chromocarb] came in with a fractional viability (2uM) of 0.872 and a fractional viability (10uM) of 0.816.
As to `COc1cc2nc(N3CCCC3)nc(NCCCCCN3CCCC3)c2cc1OC`, the fractional viability runs as follows: (2uM) 0.679; (10uM) 0.0949.
On to `COc1cc2ncnc(Nc3ccc(O)c(Br)c3)c2cc1OC`, for which the fractional viability stood at 1.37 (2uM) and 1.19 (10uM).
Turning to `CC(C)(C)C(=O)Nc1ccc2c(c1)C(=O)C(=O)c1ccccc1-2`, the fractional viability is, setting by setting: (2uM) 0.181; (10uM) 0.0604.
Regarding `CC(C)NCCCn1c(Sc2cc3c(cc2I)OCO3)nc2c(N)ncnc21`, the fractional viability (2uM) was 0.428 and the fractional viability (10uM) is 0.48.
`Cc1nc2c(O)cccc2c(=O)[nH]1`: the fractional viability runs as follows: (2uM) 0.925; (10uM) 0.903.
In the case of `COC(=O)c1ccc2c(c1)[nH]c1ncnc(NCCCN3CCCCC3)c12`, the fractional viability was found to be 0.785 (2uM) and 0.985 (10uM).
Turning to `CNCc1ccc(C)c(NC(=O)c2ccc(Nc3nc(-c4ccccc4)c4ccccc4n3)cc2)c1`, the fractional viability reads like this: (2uM) 1.13; (10uM) 0.134.
`Cc1[nH]c(/C=C2\C(=O)Nc3ccc(S(=O)(=O)N(C)c4cccc(Cl)c4)cc32)c(C)c1C(=O)N1CCN(C)CC1`: the fractional viability reads like this: (2uM) 1.37; (10uM) 0.133.
Consider `CCc1ccc(OCc2ccccc2C(=O)Nc2ccc3nc(C)cc(N)c3c2)cc1`, for which the fractional viability reads like this: (2uM) 0.16; (10uM) 0.0251.
For `C=CCc1ccc(O)c(-c2ccc(O)c(CC=C)c2)c1` [Honokiol], in that order: 0.957 and 1.01.
For `CC(=O)c1cc([N+](=O)[O-])c(Sc2ccc(F)cc2F)s1`, the fractional viability runs as follows: (2uM) 0.985; (10uM) 0.596.
For `CC1=CC(=O)c2ccccc2C1=O` [Menadione], in that order: 0.94 and 0.75.
For `CCCCC(F)(F)[C@@]1(O)CC[C@H]2[C@@H](CC(=O)[C@@H]2CCCCCCC(=O)O)O1` [Lubiprostone], in that order: 0.935 and 1.03.
For `NC(=O)N/N=C/c1ccc([N+](=O)[O-])o1` [Nitrofural], in that order: 1.55 and 1.47.
`COc1cc(-c2ncn(/C=C\C(=O)OC(C)C)n2)cc(C(F)(F)F)c1`: the fractional viability reads like this: (2uM) 0.22; (10uM) 0.259.
In the case of `C[C@H](NC(=O)CCc1nc2ccccc2c(=O)[nH]1)c1ccccc1`, the fractional viability was 0.861 (2uM) and 0.876 (10uM).
Regarding `CCOc1nc2cccc(C(=O)O)c2n1Cc1ccc(-c2ccccc2-c2noc(=O)[nH]2)cc1` [Azilsartan], the fractional viability runs as follows: (2uM) 0.997; (10uM) 1.12.
In the case of `CCCCCCCc1ccc(CCc2cccc(O)c2C(=O)O)cc1`, the fractional viability is, setting by setting: (2uM) 0.96; (10uM) 0.73.
For `COc1ccc([C@H]2CNC(=O)C2)cc1OC1CCCC1` [S- (+)-Rolipram], in that order: 1.2 and 1.04.
`CCN(CC)CCCC(C)Nc1c2ccc(Cl)cc2nc2ccc(OC)cc12` (configuration not stated) [Quinacrine 2HCl]: the fractional viability was 0.837 (2uM) and 0.105 (10uM).
As to `NC[C@@](O)(c1ccc(Cl)cc1)c1ccc(-c2cn[nH]c2)cc1`, the fractional viability runs as follows: (2uM) 0.858; (10uM) 0.87.
Take `CC(C)(C)NCC(O)COc1cccc2c1CCC(=O)N2` (configuration not stated) [Carteolol HCl]: the fractional viability reads like this: (2uM) 0.973; (10uM) 0.93.

The values above are taken from the supplement of paper PMC5919970.
